Measurements taken from PubChem BioAssay (NCI).
This is part of a sample that, as a whole, favours compounds with a hit. Of some 83,000 tested, about 20% had one in any assay.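 Compound tested at a single concentration for 48 hours in 96-well plates; a percent growth value below 10 was scored as active.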 Values without a mark were called inactive. Calls of active or inactive are those of the source.

system: HS 578T breast; experiment: NCI-60 one-dose screen, 48 h (100 = growth as untreated, 0 = no growth, -100 = all killed); details: 10 µM
Protocol: Growth inhibition of the HS 578T human tumor cell line is measured as a screen for anti-cancer activity. Cells are grown in 96 well plates and exposed to the test compound for 48 hours. Compounds are tested at a single concentration, which is 10^-5 M for most compounds. The reported endpoint is percent growth (GI% or GIPRCNT), where numbers from 0 - 100% represent growth inhibition, and numbers from -100% - 0 represent cell death. For example, a value of 40 represents 60% growth inhibition. A value of 0 means no net growth occurred over the course of the experiment. A value of -40 indicates 40% of cells at the beginning of the experiment died by the end of the experiment. A value of -100 means all cells are dead at the end of the experiment.
NCI-60 Human Tumor Cell Lines Screen was performed using the standard one-dose NCI protocol, which is described in more detail at https://dtp.cancer.gov/discovery_development/nci-60/default.htm.
Compounds with GIPRCNT values below 10 were considered active. Activity score was based on GIPRCNT using the following formula: […]
Score is 0 for GIPRCNT values of 100 or above, 50 for GIPRCNT values of 0, and 100 for GIPRCNT values of -100.

Structure (SMILES) | growth
Cc1ncc([N+](=O)[O-])n1CCOc1ccc(C(=O)/C=C/c2ccc(C(F)(F)F)cc2)cc1 | 66.9%
CCOC(=O)c1cc2c(n1Cc1cc(OC)cc(OC)c1)-c1oncc1CC2 | -1.17% (active)
O=C(N/N=c1/ccoc2cccnc12)N1CCN(c2ncccn2)CC1 | 51.4%
CCc1c(C)[nH]c(=O)c(C(N)=O)c1C#N | 95.5%
Nc1ccn([C@@H]2O[C@H](COP(=O)(O)O[C@@H]3C[C@H](n4cc(F)c(=O)[nH]c4=O)O[C@@H]3COP(=O)(O)O[C@@H]3C[C@H](n4cc(F)c(=O)[nH]c4=O)O[C@@H]3COP(=O)(O)O[C@@H]3C[C@H](n4cc(F)c(=O)[nH]c4=O)O[C@@H]3COP(=O)(O)O[C@@H]3C[C@H](n4cc(F)c(=O)[nH]c4=O)O[C@@H]3COP(=O)(O)O[C@@H]3C[C@H](n4cc(F)c(=O)[nH]c4=O)O[C@@H]3COP(=O)(O)O[C@@H]3C[C@H](n4cc(F)c(=O)[nH]c4=O)O[C@@H]3COP(=O)(O)O[C@@H]3C[C@H](n4cc(F)c(=O)[nH]c4=O)O[C@@H]3COP(=O)(O)O[C@@H]3C[C@H](n4cc(F)c(=O)[nH]c4=O)O[C@@H]3COP(=O)(O)O[C@@H]3C[C@H](n4cc(F)c(=O)[nH]c4=O)O[C@@H]3COP(=O)(O)O[C@@H]3C[C@H](n4cc(F)c(=O)[nH]c4=O)O[C@@H]3COP(=O)(O)OCCOCCOCCOCCOCCOCCO)[C@H](O)C2O)c(=O)n1 (stereo not given in full) | 111%
COC(=O)c1cnc2c(c1)Oc1ccccc1-c1ccnn1-2 | 93.7%
Cc1ccc([P+](Cc2ccc([N+](=O)[O-])cc2)(c2ccc(C)cc2)c2ccc(C)cc2)cc1 | 86.9%
Cc1nc(Nc2nc3ccccc3o2)nc(-c2cccc([N+](=O)[O-])c2)c1C(=O)Nc1ccc(F)c(Cl)c1 | 4.55% (active)
O=C(O)c1ccc(CNc2ccc(C(=O)CCl)cc2)cc1 | 87.4%
O=C(CCc1ccccc1)N1CCN(C(=O)CCc2ccccc2)CC1 | 100%
C#CCNCCN1C(=O)c2ccc3c4c(ccc(c24)C1=O)C(=O)N(CCNCC#C)C3=O | 64%
O=C(Nc1cccc(F)c1)Nc1cccc(Cl)c1 | 97.3%
N=C(N)c1ccc(-c2ccc(-c3ccccc3)s2)cc1F | -41.6% (active)
COc1cccc(C(=O)NNc2nc(N3CCN(C4CCCCC4)CC3)nc(N3CCN(C(c4ccccc4)c4ccccc4)CC3)n2)c1 | 74.2%
Cc1cc(C#Cc2ccccc2)ccc1-n1c(/C=C/c2cc(O)ccc2O)nc2ccccc2c1=O | 31.8%
CC1(C)CNC(=O)N1 | 98.8%
O=[N+]([O-])c1ccc(-c2nc(-c3ccccc3)c(-c3ccccc3)n2-c2ccccc2)cc1 | 20.5%
CC(=O)Nc1ccc(Sc2ccc(NC(C)=O)cc2)cc1 | 104%
C#C[C@]1(O)CC[C@H]2[C@@H]3CC[C@H]4CC(F)(F)CC[C@]4(C)[C@H]3CC[C@@]21C | 77.6%
c1ccc(CNc2nc(Nc3ccc(-c4nc5ccccc5[nH]4)cc3)c3cn[nH]c3n2)cc1 | -6.55% (active)

Structure (SMILES) | growth
Cc1ccc(S(=O)(=O)Oc2ccccc2-c2ccccc2)cc1 | -21.5% (active)
COc1ccc2nc(NC(=O)Nc3c(F)cccc3F)sc2c1 | 117%
CCC1(C)OC(=O)NC1=O (stereo not given) | 109%
Cc1cc(Nc2cccc(F)c2)nc(NCc2ccccc2)n1 | 68.4%
Nc1cc2c(cc1Cl)-c1ccc(Cl)cc1C2=O | 97.3%
COc1ccc2c(c1)/C(=C/c1cc(OC)c(OC)c(OC)c1)C(=O)N2C | -12.4% (active)
CCCCc1ccc(NC(=O)N(CCCl)N=O)cc1 | 111%
COc1ccc(-c2nnc(SC/C(=N\O)c3ccccc3)o2)cc1 | 94%
NC(N)=NS(=O)(=O)c1ccc(Nc2ccc3nnc(-c4ccncc4)n3n2)cc1 | 99.6%
CCCCCC(=O)N1c2ccccc2NC2=C(C(=O)CC(c3ccc(OC)c(OC)c3)C2)C1c1ccc(C(F)(F)F)cc1 (stereo not given) | 78.7%
COc1ccc2nc(-c3ccccc3)cc(C(C)=O)c2c1 | 94.3%
Oc1ccc(Cn2cc3c(c2-c2ccccc2)CCc2cnoc2-3)cc1 | 106%
CC(=O)CS(C)(=O)=O | 107%
Nc1ncncc1-c1ccc(F)cc1 | 113%
CC(C)C[C@H](NC(=O)Cn1ccc2ccccc2c1=O)B(O)O | 90%
CCOc1ccc2c(c1)CC[C@@H]1[C@@H]2CC[C@]2(C)[C@@H](O)[C@@H](O)C[C@@H]12 | 113%
CCc1ccc(-c2nnc(COc3ccc(-c4nc5ccccc5[nH]4)cc3OC)o2)cc1 | 14.4%
COc1cc(-c2nc3ccccc3[nH]2)ccc1OCC(=O)N=Nc1c(O)[nH]c2ccccc12 | 83.7%
CCN(Cc1ccccc1)C1CCN(Cc2cc(Br)ccc2O)CC1 | 56.6%
O=C(O)c1ccccc1C(=O)c1cccc2c(F)cccc12 | 126%
